Measured values taken from PubChem BioAssay (Tox21).
Several values for one entry are separate records, joined by “and”; a condition that tells them apart may be missing. Equal entries are not always repeated. Inconclusive results are not listed. Some structures have more than one record in an assay (separate samples or runs), and their calls can disagree. Activity calls are given as the source filed them. Unless noted, the call rests on the fitted dose curve; in most records, active means well fitted curve in the direction sought with a large enough effect in the repeat runs; inconclusive means weak or mixed curves; inactive means no such curve, though single readings can be large; an effect the other way counts as inactive or inconclusive.

Columns and labels:
[1] = qHTS assay to identify small molecule antagonists of the estrogen related receptor (ERR) signaling pathway from Tox21 library - cell viability counter screen (AID 1224834); further: nearly all actives have a fitted effect of over 30% in size; further: potency means the concentration at half of the fitted maximal effect
Procedure, shortened: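 ERR cells, 2,000/well; 6 h settle at 37 C/5% CO2; pin-tool compound transfer in DMSO; 17.5 h at 37 C; CellTiter-Fluor, 30 min; fluorescence intensity.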

[2] = target: Luciferin 4-monooxygenase (Photinus pyralis) (UniProt P08659); assay: qHTS assay to identify small molecule inhibitors of firefly luciferase (AID 1224835); further: nearly all actives have a fitted effect of over 25% in size; further: potency means the concentration at half of the fitted maximal effect
Procedure, shortened: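 Biochemical qHTS: compounds run as interplate titrations against purified firefly enzyme, with D-luciferin and ATP each at its KM concentration. Light output recorded by CCD imaging.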

[3] = qHTS assay to identify small molecule agonists of the constitutive androstane receptor (CAR) signaling pathway - cell viability counter screen (AID 1224836); further: nearly all actives have a fitted effect of over 45% in size; further: potency means the concentration at half of the fitted maximal effect
Procedure, shortened: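 Cells were seeded and incubated 4 hrs. Compounds were added across 15 concentrations together with PK11195 at 0.75 uM final. Plates were incubated 23 hrs at 37 C. CellTiter-Fluor was added and fluorescence measured.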

[4] = qHTS assay to identify small molecule antagonists of the constitutive androstane receptor (CAR) signaling pathway - cell viability counter screen (AID 1224837); further: nearly all actives have a fitted effect of over 45% in size; further: potency means the concentration at half of the fitted maximal effect
Procedure, shortened: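 Viability was measured with CellTiter-Fluor in a HepG2 line carrying stably transfected hCAR and a CYP2B6-2.2kb construct. Cells were exposed for 23 hr at 37 C to 15 compound concentrations with 50 nM CITCO as agonist.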

[5] = target: Nuclear receptor subfamily 1 group I member 3 (Homo sapiens) (UniProt Q14994); assay: qHTS assay to identify small molecule antagonists of the constitutive androstane receptor (CAR) signaling pathway (AID 1224838);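 further: HepG2 cells stably expressing hCAR with CYP2B6 luciferase reporter stimulated by CITCO; nearly all actives have a fitted effect of over 40% in size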; further: potency means the concentration at half of the fitted maximal effect
Procedure, shortened: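 Antagonist mode used CITCO at a final 50 nM to activate CAR in human hepatoma HepG2 cells carrying stable hCAR and a 2.2 kb CYP2B6 promoter-luciferase construct. Compounds were tested at 15 concentrations over 24 h, with luminescence as the end point.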

[6] = target: Nuclear receptor subfamily 1 group I member 3 (Homo sapiens) (UniProt Q14994); assay: qHTS assay to identify small molecule agonists of the constitutive androstane receptor (CAR) signaling pathway (AID 1224839); further: nearly all actives have a fitted effect of over 15% in size; further: potency means the concentration at half of the fitted maximal effect; on activation: on the % scale 0 is the no-effect control and ±100 the full control effect
Procedure, shortened: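 Cells were plated and incubated 4 hrs, then dosed with compounds at 15 concentrations. PK11195 was added to 0.75 uM final. After 24 hrs at 37 C, luciferase luminescence was measured.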

[7] = target: Thyrotropin receptor (Homo sapiens) (UniProt P16473); assay: qHTS assay to identify small molecule agonists of the thyroid stimulating hormone receptor (TSHR) signaling pathway (AID 1224843; calls by dose curve; further: on the % scale 0 is the no-effect control and ±100 the full control effect; nearly all actives have a fitted effect of over 45% in size)
Procedure, shortened: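 Agonist-mode screen: TSHR HEK293 cells received test chemicals for half an hour at room temperature, then HTRF cAMP detection reagents for one hour prior to fluorescence measurement. Each chemical ran as a 15-concentration series, triplicated.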

[8] = qHTS assay to identify small molecule agonists of the hypoxia (HIF-1) signaling pathway - cell viability counter screen (AID 1224844; calls by dose curve; further: on the % scale 0 is the no-effect control and ±100 the full control effect; nearly all actives have a fitted effect of over 50% in size)
Procedure, shortened: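 Cytotoxicity was measured in parallel with the HRE-driven beta-lactamase readout: after 17 hrs of compound exposure at 37C, HRE-bla ME-180 cells received CellTiter-Glo and luminescence was recorded 30 min later.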

[9] = qHTS assay to identify small molecule agonists of H2AX (AID 1224845; active means well fitted activation curve with a large enough effect in the signal ratio in the repeat runs, not every such curve was filed as active; the % refers to the signal ratio; further: on the % scale 0 is the no-effect control and ±100 the full control effect)
Procedure, shortened: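 Wild-type CHO-K1 cells, plated overnight, exposed 3hr at 37C to 15 concentrations (0.76% DMSO final). Lysed, then HTRF anti-pH2AX (S139) cryptate and anti-H2AX-d2 antibodies, 24 hr room temperature; 665/620 nm emission read.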

[10] = qHTS assay to identify small molecule agonists of the hypoxia (HIF-1) signaling pathway (AID 1224846; active means well fitted activation curve with a large enough effect in the signal ratio in the repeat runs, not every such curve was filed as active; the % refers to the signal ratio; further: potency means the concentration at half of the fitted maximal effect; on activation: on the % scale 0 is the no-effect control and ±100 the full control effect)
Procedure, shortened: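 Compounds from the Tox21 10K library, dissolved in DMSO, are tested for induction of a hypoxia response element–controlled beta-lactamase reporter in ME-180 cells. Exposure lasts 17 hrs at 37C after a 5 hr settling period, followed by CCF4-AM FRET substrate.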

[11] = qHTS RealTime-Glo MT Cell Viability Assay in HepG2 cells - 24 hour (AID 1224867); further: on the % scale 0 is the no-effect control and ±100 the full control effect; nearly all actives have a fitted effect of over 50% in size
Procedure, shortened: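 Luminescence read-out: viable HepG2 cells reduce a prosubstrate to a NanoLuc substrate, giving a signal proportional to live cell number. Reads taken at 0, 8, 16, 24, 32 and 40 h of compound exposure at 37 C.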

[12] = A CellTox Green Cytotoxicity Assay to monitor cytotoxicity in HEK293 cells - 0 hour (AID 1224869); further: on the % scale 0 is the no-effect control and ±100 the full control effect; nearly all actives have a fitted effect of over 50% in size
Procedure, shortened: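 Cells (HEK293, 600/well) and dye reagent are dispensed together. After 5 h at 37 C, 23 nL compound is pinned in. Plates stay at 37 C for 40 h with fluorescence read at 0h, 8h, 16h, 24h, 32h and 40h.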

[13] = qHTS assay to identify small molecule agonists of H2AX - cell viability counter screen (AID 1224847; calls by dose curve; further: top concentration of the series differs between compounds; on the % scale 0 is the no-effect control and ±100 the full control effect; nearly all actives have a fitted effect of over 30% in size)
Procedure, shortened: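 Cytotoxicity counter screen in wild-type CHO-K1 cells: a 3 hr compound treatment at 37C across 15 concentrations, followed by CellTiter-Glo luminescence to gauge viable cells.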

[14] = qHTS RealTime-Glo MT Cell Viability Assay in HEK293 cells - 32 hour (AID 1224868); further: nearly all actives have a fitted effect of over 50% in size; further: potency means the concentration at half of the fitted maximal effect
Procedure, shortened: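 Nonlytic real-time viability readout: viable cells convert prosubstrate to NanoLuc substrate, giving luminescence proportional to live cell number. HEK293, 600 cells/well, compound added after 5 h, continuous culture at 37 C.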

[15] = qHTS assay to identify small molecule antagonists of the estrogen related receptor signaling pathway with the pleiotropic PPARgamma coactivator (PGC) from Tox21 10K library - cell viability counter screen (AID 1224840; active means well fitted cell-killing curve with a large enough effect in the repeat runs, not every such curve was filed as active; further: nearly all actives have a fitted effect of over 40% in size; further: potency means the concentration at half of the fitted maximal effect)
Procedure, shortened: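 Multiplexed viability counter screen in the PGC/ERR cell line: cells treated with DMSO-dissolved compounds for 17.5 hours at 37 C, then viability measured as CellTiter-Fluor fluorescence.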

[16] = qHTS assay to identify small molecule antagonists of the estrogen related receptor signaling pathway with the pleiotropic PPARgamma coactivator (PGC) from Tox21 10K library (AID 1224841; call rule not given here; further: potency means the concentration at half of the fitted maximal effect)
Procedure, shortened: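 Steps: plate 2,000 PGC/ERR cells per well; incubate 6 h at 37 C with 5% CO2; transfer compounds from DMSO stocks by pin tool; incubate 18 h at 37 C; add One-Glo; measure luminescence 30 min later.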

[17] = qHTS assay to identify small molecule agonists of the estrogen related receptor signaling pathway with the pleiotropic PPARgamma coactivator (PGC) from Tox21 10K library (AID 1224842); further: nearly all actives have a fitted effect of over 15% in size; further: potency means the concentration at half of the fitted maximal effect; on activation: on the % scale 0 is the no-effect control and ±100 the full control effect
Procedure, shortened: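 PGC/ERR reporter cell line, 2,000 cells per well, incubated 6 h at 37 C before 23 nL compound in DMSO was added. After 18 h at 37 C, One-Glo luminescence read following 30 min at room temperature.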

[18] = qHTS assay to identify small molecule antagonists of the estrogen related receptor (ERR) signaling pathway from Tox21 library (AID 1224848)
Procedure, shortened: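 Quantitative high-throughput format: ERR reporter cells (2,000/well) pre-incubated 6 h, treated 18 h at 37 C with compounds in DMSO alongside positive and negative controls, then read by ONE-Glo luminescence.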

[19] = qHTS assay to identify small molecule agonists of the estrogen related receptor (ERR) signaling pathway from Tox21 library (AID 1224849; calls by dose curve; further: on the % scale 0 is the no-effect control and ±100 the full control effect; nearly all actives have a fitted effect of over 15% in size); conditions: ERR reporter cell line, ONE-Glo luciferase, 18 h
Procedure, shortened: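 Cells carrying the ERR reporter were plated and allowed to settle for 6 h, exposed to library compounds for 18 h at 37 C, then lysed with ONE-Glo and luminescence measured.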

Chain of Nuclear receptor subfamily 1 group I member 3 (Homo sapiens) (Q14994 whole entry, looked up): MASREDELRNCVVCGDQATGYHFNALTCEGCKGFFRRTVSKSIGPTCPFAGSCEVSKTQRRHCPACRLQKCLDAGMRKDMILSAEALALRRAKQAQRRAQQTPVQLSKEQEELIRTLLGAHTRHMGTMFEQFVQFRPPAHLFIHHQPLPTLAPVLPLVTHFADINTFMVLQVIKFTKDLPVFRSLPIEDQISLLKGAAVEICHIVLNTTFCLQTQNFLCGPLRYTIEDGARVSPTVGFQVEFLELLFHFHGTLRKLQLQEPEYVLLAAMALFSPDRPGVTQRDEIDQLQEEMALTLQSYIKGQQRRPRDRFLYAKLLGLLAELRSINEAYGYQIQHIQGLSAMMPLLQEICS
Chain of Luciferin 4-monooxygenase (Photinus pyralis) (P08659 whole entry, looked up): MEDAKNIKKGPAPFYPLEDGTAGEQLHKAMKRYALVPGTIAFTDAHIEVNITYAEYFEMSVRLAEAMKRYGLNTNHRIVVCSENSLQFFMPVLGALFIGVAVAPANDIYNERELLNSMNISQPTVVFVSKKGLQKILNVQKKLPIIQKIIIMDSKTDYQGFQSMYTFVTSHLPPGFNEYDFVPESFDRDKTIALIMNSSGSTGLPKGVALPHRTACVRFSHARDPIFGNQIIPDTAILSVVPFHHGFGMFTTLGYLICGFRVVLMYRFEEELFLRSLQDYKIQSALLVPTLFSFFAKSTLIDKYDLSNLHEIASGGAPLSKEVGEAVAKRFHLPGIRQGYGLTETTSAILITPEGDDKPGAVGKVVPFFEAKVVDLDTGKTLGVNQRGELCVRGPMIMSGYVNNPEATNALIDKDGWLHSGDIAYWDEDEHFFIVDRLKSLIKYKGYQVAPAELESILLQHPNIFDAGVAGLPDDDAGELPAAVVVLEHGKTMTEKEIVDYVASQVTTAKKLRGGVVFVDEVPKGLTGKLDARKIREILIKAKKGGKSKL
Chain of Thyrotropin receptor (Homo sapiens) (P16473 whole entry, looked up): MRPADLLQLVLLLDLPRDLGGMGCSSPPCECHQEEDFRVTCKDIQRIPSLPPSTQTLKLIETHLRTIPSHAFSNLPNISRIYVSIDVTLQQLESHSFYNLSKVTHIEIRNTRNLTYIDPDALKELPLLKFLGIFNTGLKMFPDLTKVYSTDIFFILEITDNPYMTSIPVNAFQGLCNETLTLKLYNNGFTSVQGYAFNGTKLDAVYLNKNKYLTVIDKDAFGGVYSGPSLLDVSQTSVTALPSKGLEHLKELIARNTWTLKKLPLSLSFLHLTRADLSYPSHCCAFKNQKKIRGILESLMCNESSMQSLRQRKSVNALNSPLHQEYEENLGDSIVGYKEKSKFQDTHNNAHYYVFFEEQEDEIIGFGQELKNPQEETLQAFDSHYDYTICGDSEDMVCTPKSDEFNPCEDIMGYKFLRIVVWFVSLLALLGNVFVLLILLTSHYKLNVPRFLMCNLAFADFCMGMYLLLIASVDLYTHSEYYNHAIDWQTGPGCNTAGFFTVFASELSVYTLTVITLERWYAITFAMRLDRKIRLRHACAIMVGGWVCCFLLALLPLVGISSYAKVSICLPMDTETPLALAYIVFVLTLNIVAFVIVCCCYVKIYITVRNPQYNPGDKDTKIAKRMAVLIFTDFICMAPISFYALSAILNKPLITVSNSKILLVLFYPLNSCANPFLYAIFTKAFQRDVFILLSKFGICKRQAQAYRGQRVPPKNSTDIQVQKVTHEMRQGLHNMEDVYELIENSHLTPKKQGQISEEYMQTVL

Cc1c(C(N)=O)cc([N+](=O)[O-])cc1[N+](=O)[O-]
inactive: Potency [1] | Potency [2] | Potency [3] | Potency [4] | Potency [5] | Potency [6] | Potency [7] | Potency [8] | outcome [9] | Potency [10] | Potency [11] | Potency [12]

CC(=O)CC/C=C(\C)CCC=C(C)C
inactive: Potency [1] | Potency [2] | Potency [3] | Potency [4] | Potency [5] | Potency [6] | Potency [7] | Potency [8] | outcome [9] | Potency [10] | Potency [13] | Potency [11] | Potency [14] | Potency [12]

C=CC(C)(CCC=C(C)C)OC(C)=O (stereo not drawn)
inactive: Potency [1] | Potency [2] | Potency [4] | Potency [5] | Potency [6] | Potency [15] | Potency [7] | Potency [8] | outcome [9] | Potency [10] | Potency [11] | Potency [12]

O=C(Nc1ccc([N+](=O)[O-])cc1Cl)c1cc(Cl)ccc1O
active: Potency [1] 3.86 µM and 1.3 µM | Potency [2] 399 nM and 301 nM | Potency [4] 5.45 µM and 3.26 µM | Potency [6] 1.54 µM and 820 nM | Potency [15] 2.73 µM | Potency [14] 3.47 µM and 928 nM
inactive: Potency [7] | outcome [9] | Potency [11] | Potency [12]
inactive and 4.11 µM (active): Potency [5]

O=C(c1ccccc1)c1ccc(O)cc1O
69.9 µM (active) and inactive: Potency [1]
active: Potency [2] 89.4 µM | Potency [6] 61.1 µM
inactive: Potency [3] | Potency [5] | Potency [15] | Potency [7] | Potency [8] | outcome [9] | Potency [10] | Potency [11] | Potency [14] | Potency [12]

c1ccc2c(c1)c1cccc3ccc4cccc2c4c31
inactive and 17.4 µM (active): Potency [14]
43.4 µM (active) and inactive: Potency [10]
inactive: Potency [1] | Potency [2] | Potency [3] | Potency [4] | Potency [5] | Potency [7] | Potency [8] | Potency [13] | Potency [11] | Potency [12]
active: Potency [6] 13.6 µM and 27.3 µM

c1ccc2c(c1)Oc1ccccc1S2
active: Potency [2] 72.1 µM
inactive: Potency [1] | Potency [4] | Potency [5] | Potency [6] | Potency [15] | Potency [7] | Potency [8] | outcome [9] | Potency [10] | Potency [13] | Potency [11] | Potency [12]

Nc1ccc(S(=O)(=O)Nc2cnc3ccccc3n2)cc1
inactive: Potency [1] | Potency [2] | Potency [3] | Potency [4] | Potency [5] | Potency [15] | Potency [7] | Potency [8] | outcome [9] | Potency [11] | Potency [14] | Potency [12]

C#C[C@]1(O)CC[C@H]2[C@@H]3CCC4=Cc5oncc5C[C@]4(C)[C@H]3CC[C@@]21C
48.6 µM (active) and inactive: Potency [15]
inactive: Potency [2] | Potency [3] | Potency [4] | Potency [5] | Potency [17] | Potency [8] | outcome [9] | activity change, positive = activation ([19]; at 42.5 µM (top of the series)) -54.8% | activity change, positive = activation ([19]; at 92.4 µM (top of the series)) -70.8% | Potency [12]
active: Potency [1] 30.6 µM and 26.6 µM | Potency [16] 24.3 µM and 23.7 µM | Potency [18] 24.3 µM and 23.7 µM

O=Cc1ccccc1O
inactive: Potency [1] | Potency [2] | Potency [3] | Potency [4] | Potency [5] | Potency [6] | Potency [7] | Potency [8] | outcome [9] | Potency [10] | Potency [13] | Potency [11] | Potency [14] | Potency [12]

CN(C)CCN(Cc1cccs1)c1ccccn1
inactive: Potency [1] | Potency [2] | Potency [3] | Potency [4] | Potency [15] | Potency [7] | Potency [8] | outcome [9] | Potency [11] | Potency [14] | Potency [12]

CCCc1c(OCCCCc2nn[nH]n2)ccc(C(C)=O)c1O
inactive: Potency [1] | Potency [2] | Potency [3] | Potency [4] | Potency [5] | Potency [6] | Potency [7] | Potency [8] | outcome [9] | Potency [11] | Potency [14] | Potency [12]

O=S(=O)(O)c1ccc(O)cc1
inactive: Potency [1] | Potency [2] | Potency [3] | Potency [4] | Potency [15] | Potency [7] | Potency [8] | outcome [9] | Potency [10] | Potency [13] | Potency [11] | Potency [14] | Potency [12]

CCCCCCCCCC(=O)OC
inactive: Potency [1] | Potency [2] | Potency [3] | Potency [4] | Potency [5] | Potency [6] | Potency [7] | Potency [8] | outcome [9] | Potency [10] | Potency [13] | Potency [11] | Potency [12]

NNc1ccc(C(=O)O)cc1
inactive: Potency [1] | Potency [3] | Potency [4] | Potency [7] | Potency [8] | outcome [9] | Potency [10] | Potency [11] | Potency [14] | Potency [12]
active: Potency [2] 32.1 µM and 4.53 µM

c1cc(N(CC2CO2)CC2CO2)ccc1OCC1CO1 (stereo not drawn)
inactive: Potency [2] | Potency [6] | Potency [16] | Potency [7] | Potency [13] | activity change, positive = activation ([19]; at 92.4 µM (top of the series)) -51.1% and -59.2% | Potency [11] | Potency [12]
active: Potency [1] 48.6 µM | Potency [3] 61.1 µM | Potency [4] 54.5 µM | Potency [5] 68.6 µM | Potency [17] 9.7 µM | Potency [18] 61.2 µM and 54.5 µM | Potency [14] 24.6 µM and 21.9 µM
